molecular target: Torsin-1A (Homo sapiens) (UniProt O14656); assay: torsin A binders from cell lysate, primary screen, small-molecule microarray, wild-type, 635/667 nm (AID 1149); conditions: COS7 hTOR1A-WT lysate, 635 nm fluorescence, higher = more signal
Sequence (O14656 whole entry, looked up): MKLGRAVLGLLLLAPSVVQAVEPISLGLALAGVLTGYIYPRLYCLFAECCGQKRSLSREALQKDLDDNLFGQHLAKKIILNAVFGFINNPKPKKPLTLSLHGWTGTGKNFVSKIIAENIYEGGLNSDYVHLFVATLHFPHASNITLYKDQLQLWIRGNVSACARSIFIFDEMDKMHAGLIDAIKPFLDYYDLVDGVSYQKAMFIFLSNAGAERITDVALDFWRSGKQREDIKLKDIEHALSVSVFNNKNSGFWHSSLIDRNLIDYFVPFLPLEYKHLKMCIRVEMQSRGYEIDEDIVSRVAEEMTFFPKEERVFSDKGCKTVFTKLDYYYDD

Row | SMILES | composite z-score
1 | COCCOC(=O)N1C(=O)[C@@]2(c3cc(C#CCC(C(=O)OC)C(=O)OC)ccc31)[C@H](C(N)=O)[C@H]1C(=O)O[C@H](c3ccccc3)[C@H](c3ccccc3)N1[C@@H]2c1ccc(O)cc1 | 0.551
2 | COc1cc(OC)c(C(O)C2C=CC3C(=O)N(c4ccccc4)C(=O)C3N2Nc2ccc(C(C)C)cc2)cc1Br (stereo unspecified) | 0.255
3 | C#CCN1[C@@H](Cc2ccccc2)C(=O)O[C@H](Cc2ccccc2)[C@@H]1/C=C/C1CC1 | 0.459
4 | CN(C)CCCNC(=O)[C@@H]1c2ccccc2C(=O)N(Cc2ccccc2C(F)(F)F)[C@H]1c1ccc(CO)cc1 | 0.0406
5 | COc1ccc([Si](C)(C)[C@H]2[C@H](CCO)O[C@@]3(C(=O)N(Cc4ccc(NC(=O)[C@H](C)O)cc4)c4ccccc43)[C@@H]2C)cc1 | 0.189
6 | CCOC(=O)C[C@H]1[C@H](OC(=O)c2ccccc2-c2ccccc2)[C@@H](NC(=O)c2ccc3ccccc3c2)c2cc(OCCCO)ccc2N1C(=O)Cc1ccc(OC)cc1 | 0.0216
7 | COCCCN1C(=O)[C@@]2(c3ccc([N+](=O)[O-])cc3)CC(=O)N(CC34CC5CC(CC(C5)C3)C4)[C@@H]2c2ccc(CO)cc21 | -0.323
8 | C=C1C(=O)C=C2CN(C(=O)c3ccccc3)[C@@](Cc3ccc(OC)cc3)(C(=O)OC)[C@@H]12 | 0.124
9 | C=CCNC(=O)[C@H]1[C@@H]2C(=O)O[C@@H](c3ccccc3)[C@@H](c3ccccc3)N2[C@@H](c2ccc(OCCO)cc2)[C@]12C(=O)Nc1ccccc12 | 0.0646
10 | COCCOC(=O)N1C(=O)[C@@]2(c3ccccc31)[C@H](c1ccc(O)cc1)N1[C@H](c3ccccc3)[C@H](c3ccccc3)OC(=O)[C@H]1[C@@H]2C(=O)N1CCCCCCC1 | 1.32
11 | C[N+](C)(C)CCCCNC(=O)[C@H]1C[C@H]2C(=O)N[C@@H](Cc3ccccc3)C(=O)N2[C@H]1c1cccc(OCCO)c1 | 0.971
12 | CC(C)[Si](C#CCCc1ccccc1)(O[C@H](c1ccccc1)c1cn(Cc2ccccc2)nn1)C(C)C | 0.5
13 | COc1ccc([Si](C)(C)[C@@H]2[C@@H](CC(=O)N3Cc4ccccc4C[C@H]3CO)O[C@]3(C(=O)N(Cc4cccc(N5CCOC5=O)c4)c4ccccc43)[C@H]2C)cc1 | 0.846
14 | CN1C(=O)[C@@H]2[C@@H](CC(COc3ccccc3)=C3[C@@H](CCc4ccccc4)OB(O)C[C@@H]32)C1=O | 0.179
15 | COc1cc(C(O)C2C=CC3C(=O)N(c4ccccc4)C(=O)C3N2Nc2ccccc2F)cc(OC)c1OC (stereo unspecified) | 0.0422
16 | CCCCN1CC=CC23O[C@@H]4/C=C\CCCOC(=O)C4[C@H]2C(=O)N(C(CO)C(C)C)[C@@H]3C1=O (stereo partly specified) | -0.277
17 | O=C1N(CCS(=O)(=O)c2ccccc2)c2ccccc2C[C@]12N=C(c1ccc(OCCCO)cc1)O[C@@H]2c1ccccc1 | 0.903
18 | O=C1NC(=O)C2C1C=CC(C(O)c1ccc([N+](=O)[O-])cc1)N2Nc1ccccn1 (stereo unspecified) | 0.419

Row | SMILES | composite z-score
19 | O=C1[C@H]2C=C(I)[C@H](C[C@@H]2OCCCCCCO)[C@@]12CO2 | 0.349
20 | CN(C)C(=O)[C@]1(Cc2ccccc2)N=C(c2ccc(OCCCO)cc2)O[C@@H]1c1ccccc1CN=[N+]=[N-] | 1.12
21 | Cc1ccc(C(C)CC(O)C2C=CC3C(=O)N(C)C(=O)C3N2Nc2ccccc2)o1 (stereo unspecified) | 0.371
22 | CCCCCCc1nc(-c2ccc(-c3ccc(Cl)c(Cl)c3)o2)cc2c1[Si](C(C)C)(C(C)C)OC2 | -1.83
23 | CC1CC/C=C\[C@H]2OC34C=CCN(c5ccc(Cl)cc5)C(=O)[C@H]3N(CCCCCCO)C(=O)[C@]4(C)C2C(=O)O1 (stereo partly specified) | -2.03
24 | C=C(CCCC)/C(=C/C[C@H](OC(=O)c1ccncc1)c1cccc(OCCO)c1)c1cnc2ccccc2c1 | 0.947
25 | C[C@@H]1ON(c2ccccc2)[C@H](c2ccccc2)[C@H]1C(=O)O | 0.404
26 | CCOC(=O)C1=CC[C@@H](c2ccc(OC)cc2)N(S(=O)(=O)c2ccc(C)cc2)[C@H]1CC | 0.318
27 | COC(=O)[C@@]1(Cc2ccc(OC)cc2)[C@H]2c3cc(C(=O)N(C)C)[nH]c3C[C@H]2CN1C(=O)c1ccccc1 | -0.209
28 | CCCCC(O)C1C=CC2C(=O)N(c3ccccc3)C(=O)C2N1Nc1ccccc1 (stereo unspecified) | -0.0483
29 | CC(C)OC(=O)CC(=O)CC(O)c1cccc([N+](=O)[O-])c1 (stereo unspecified) | -0.324
30 | O=C1NC(=O)C2C1C=CC(C(O)c1ccc(B(O)O)cc1)N2Nc1ccc(Cl)cc1Cl (stereo unspecified) | -1.22
31 | O=C1c2ccccc2[C@@]2(Cc3ccccc3N(Cc3ccccc3)C2=O)[C@H](c2ccc(CO)cc2)N1Cc1ccccc1Cl | -1.29
32 | CO[C@H]1O[C@H](CO)[C@@H](OC(=O)Nc2ccccc2)[C@H](OC(=O)Nc2ccccc2)[C@H]1OC(=O)Nc1ccccc1 | -0.196
33 | COCCCNC(=O)[C@@]1(CCS(=O)(=O)c2ccccc2)COC(c2ccc(OCCCO)cc2)=N1 | 1.29
34 | COc1ccc(C(O)C2C=CC3C(=O)NC(=O)C3N2Nc2ccc(Cl)cc2Cl)c2ccccc12 (stereo unspecified) | -0.392
35 | O=C1C[C@@](C(=O)O)(c2ccc([N+](=O)[O-])cc2)[C@@H](c2ccc(CO)cc2)N1C1CCCCC1 | 0.298
36 | CC(C)(C)N1CC=CC23O[C@@H]4/C=C\CCCOC(=O)C4[C@H]2C(=O)N(CCCCCO)[C@@H]3C1=O (stereo partly specified) | -0.185
